Source: paper PMC7862700, “An all-to-all approach to the identification of sequence-specific readers for epigenetic DNA modifications on cytosine”

What was measured:
Test in all cases: DAPPL (digital affinity profiling via proximity ligation, sequencing); 10 mM Tris-HCl pH 7.5, 50 mM NaCl, 1 mM DTT, 4% glycerol, room temperature, 30 min; GST-TFs on glutathione beads, 16-mer random dsDNA library, 0.1% formaldehyde crosslink after washing; high values mean tight binding
Details in all cases: protein: recombinant; tags: N-terminal GST; dsDNA, one strand shown
[1] = biological target: T1, FLI1 (Homo sapiens, UniProt Q01543 1-452)
T1 sequence: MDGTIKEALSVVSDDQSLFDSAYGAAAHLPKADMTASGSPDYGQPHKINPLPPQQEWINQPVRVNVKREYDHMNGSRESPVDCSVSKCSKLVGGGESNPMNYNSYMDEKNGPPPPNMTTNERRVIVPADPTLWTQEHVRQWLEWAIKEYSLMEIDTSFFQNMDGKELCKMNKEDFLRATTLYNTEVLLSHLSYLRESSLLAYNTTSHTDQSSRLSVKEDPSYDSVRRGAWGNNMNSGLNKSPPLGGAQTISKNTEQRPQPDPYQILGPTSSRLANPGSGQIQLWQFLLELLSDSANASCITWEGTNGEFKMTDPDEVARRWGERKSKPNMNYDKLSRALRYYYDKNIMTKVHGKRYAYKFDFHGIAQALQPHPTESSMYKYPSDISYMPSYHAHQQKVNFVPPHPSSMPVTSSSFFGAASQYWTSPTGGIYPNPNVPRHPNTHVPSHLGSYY
In short: (§1)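 Binding signal is each hexamer's read frequency for a factor divided by its frequency in the tag-only sample. The factors were GST-fused human transcription factors from yeast, captured on glutathione beads, DNA-barcoded and pooled with that sample. Pools were incubated with 200 nmole of a random double-stranded 16-mer DNA library in Tris/NaCl/DTT/glycerol buffer at room temperature for 30 min, then washed, crosslinked with 0.1% formaldehyde, proximity-ligated with BsaI/T4 ligase (1 h, 37 °C), PCR-amplified and sequenced on an Illumina NextSeq500.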

[2] = biological target: T2, ELK1 (Homo sapiens, UniProt P19419 1-428)
T2 sequence: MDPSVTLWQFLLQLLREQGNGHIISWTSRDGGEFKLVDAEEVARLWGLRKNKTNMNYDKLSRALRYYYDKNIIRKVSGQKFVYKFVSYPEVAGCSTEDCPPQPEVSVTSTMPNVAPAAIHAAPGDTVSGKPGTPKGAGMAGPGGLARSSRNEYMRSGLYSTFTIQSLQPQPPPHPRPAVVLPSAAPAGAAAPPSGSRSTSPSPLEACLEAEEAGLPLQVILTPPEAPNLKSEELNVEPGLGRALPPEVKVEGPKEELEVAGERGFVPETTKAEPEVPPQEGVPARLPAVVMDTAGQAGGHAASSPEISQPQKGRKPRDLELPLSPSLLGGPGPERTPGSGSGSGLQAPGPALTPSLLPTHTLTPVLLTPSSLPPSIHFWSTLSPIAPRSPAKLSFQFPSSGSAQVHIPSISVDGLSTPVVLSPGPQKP
In short: as §1

[3] = biological target: T3, GABPA (Homo sapiens, UniProt Q06546 1-454)
T3 sequence: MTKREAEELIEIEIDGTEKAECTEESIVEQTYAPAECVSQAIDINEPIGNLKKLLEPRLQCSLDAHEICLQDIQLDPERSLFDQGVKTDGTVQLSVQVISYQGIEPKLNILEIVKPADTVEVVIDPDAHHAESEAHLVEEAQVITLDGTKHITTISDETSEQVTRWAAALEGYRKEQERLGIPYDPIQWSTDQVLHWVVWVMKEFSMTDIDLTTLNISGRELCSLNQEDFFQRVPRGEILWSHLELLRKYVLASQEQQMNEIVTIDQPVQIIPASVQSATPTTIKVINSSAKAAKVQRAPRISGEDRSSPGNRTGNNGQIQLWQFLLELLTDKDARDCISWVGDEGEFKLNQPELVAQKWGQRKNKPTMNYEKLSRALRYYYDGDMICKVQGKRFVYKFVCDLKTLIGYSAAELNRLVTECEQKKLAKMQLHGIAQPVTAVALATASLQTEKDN
In short: as §1

[4] = biological target: T4, ERG (Homo sapiens, UniProt P11308 1-479)
T4 sequence: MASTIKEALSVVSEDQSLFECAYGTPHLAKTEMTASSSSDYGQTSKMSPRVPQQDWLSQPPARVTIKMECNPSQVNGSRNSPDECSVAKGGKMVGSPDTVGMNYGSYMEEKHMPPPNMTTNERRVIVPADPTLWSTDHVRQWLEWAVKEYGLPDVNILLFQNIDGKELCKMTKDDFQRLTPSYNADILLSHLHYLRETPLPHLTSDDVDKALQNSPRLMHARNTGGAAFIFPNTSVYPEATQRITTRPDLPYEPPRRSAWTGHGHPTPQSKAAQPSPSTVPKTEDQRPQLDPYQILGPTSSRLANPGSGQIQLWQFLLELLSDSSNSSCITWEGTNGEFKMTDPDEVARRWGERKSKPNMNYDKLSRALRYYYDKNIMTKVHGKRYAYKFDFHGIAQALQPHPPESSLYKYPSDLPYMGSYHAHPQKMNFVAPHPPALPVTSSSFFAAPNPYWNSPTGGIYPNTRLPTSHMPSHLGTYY
In short: as §1

[5] = biological target: ELF1 (Homo sapiens, UniProt P32519 1-619)
In short: as §1

[6] = biological target: T5, EHF (Homo sapiens, UniProt Q9NZC4 1-300)
T5 sequence: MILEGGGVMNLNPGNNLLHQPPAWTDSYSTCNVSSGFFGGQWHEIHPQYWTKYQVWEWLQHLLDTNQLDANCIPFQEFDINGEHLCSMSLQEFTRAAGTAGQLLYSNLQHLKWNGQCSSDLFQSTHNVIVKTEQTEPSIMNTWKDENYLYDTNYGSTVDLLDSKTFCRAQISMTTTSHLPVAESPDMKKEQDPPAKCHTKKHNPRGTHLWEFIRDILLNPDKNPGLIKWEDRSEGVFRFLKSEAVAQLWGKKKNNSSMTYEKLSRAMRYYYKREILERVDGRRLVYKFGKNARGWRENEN
In short: as §1

[7] = biological target: SPI1 (Homo sapiens, UniProt P17947 1-270)
In short: as §1

[8] = biological target: SPIB (Homo sapiens, UniProt Q01892 1-262)
In short: as §1

[9] = biological target: T6, ELK3 (Homo sapiens, UniProt P41970 1-407)
T6 sequence: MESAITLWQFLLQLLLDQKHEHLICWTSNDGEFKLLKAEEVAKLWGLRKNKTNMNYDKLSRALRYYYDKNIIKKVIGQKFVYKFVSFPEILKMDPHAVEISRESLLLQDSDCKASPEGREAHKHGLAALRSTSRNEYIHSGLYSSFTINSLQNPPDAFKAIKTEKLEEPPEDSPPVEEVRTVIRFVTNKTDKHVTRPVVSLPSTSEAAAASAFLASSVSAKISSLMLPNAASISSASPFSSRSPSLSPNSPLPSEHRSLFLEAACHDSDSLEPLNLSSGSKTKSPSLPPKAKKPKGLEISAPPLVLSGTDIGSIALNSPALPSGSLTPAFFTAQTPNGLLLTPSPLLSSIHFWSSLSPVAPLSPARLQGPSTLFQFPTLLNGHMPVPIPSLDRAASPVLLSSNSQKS
In short: as §1

ELF1, sequence (P32519 whole entry): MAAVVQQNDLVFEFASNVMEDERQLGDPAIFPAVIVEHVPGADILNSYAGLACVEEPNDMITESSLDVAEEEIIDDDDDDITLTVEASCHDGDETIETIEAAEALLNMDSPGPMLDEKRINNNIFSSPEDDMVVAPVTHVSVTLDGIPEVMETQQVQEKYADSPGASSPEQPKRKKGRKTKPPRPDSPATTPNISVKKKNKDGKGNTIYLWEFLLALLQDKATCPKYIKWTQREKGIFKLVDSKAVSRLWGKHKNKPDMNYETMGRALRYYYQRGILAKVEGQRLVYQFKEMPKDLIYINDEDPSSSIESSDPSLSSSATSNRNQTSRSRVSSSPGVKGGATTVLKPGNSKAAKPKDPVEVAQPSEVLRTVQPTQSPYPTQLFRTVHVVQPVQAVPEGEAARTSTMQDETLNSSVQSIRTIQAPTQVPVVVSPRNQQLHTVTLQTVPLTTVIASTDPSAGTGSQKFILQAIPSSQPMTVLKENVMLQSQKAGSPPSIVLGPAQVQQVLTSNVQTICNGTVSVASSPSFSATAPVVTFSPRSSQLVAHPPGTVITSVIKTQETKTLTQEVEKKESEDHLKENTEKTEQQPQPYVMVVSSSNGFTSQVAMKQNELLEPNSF
SPIB, sequence (Q01892 whole entry): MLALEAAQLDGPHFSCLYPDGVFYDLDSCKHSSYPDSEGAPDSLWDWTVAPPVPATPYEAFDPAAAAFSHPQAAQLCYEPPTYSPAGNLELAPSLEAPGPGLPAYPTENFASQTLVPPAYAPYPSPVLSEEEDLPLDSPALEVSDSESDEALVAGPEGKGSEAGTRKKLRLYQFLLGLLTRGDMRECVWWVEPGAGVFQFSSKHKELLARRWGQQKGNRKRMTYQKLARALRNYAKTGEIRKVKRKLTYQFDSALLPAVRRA

| Sequence | binding signal [1] | binding signal [2] | binding signal [3] | binding signal [4] | binding signal [5] | binding signal [6] | binding signal [7] | binding signal [8] | binding signal [9] |
| --- | --- | --- | --- | --- | --- | --- | --- | --- | --- |
| TTATTC | 1.48 fold enrichment (6-mer frequency, TF over GST control) | 1.41 fold enrichment (6-mer frequency, TF over GST control) | 1.38 fold enrichment (6-mer frequency, TF over GST control) | 1.34 fold enrichment (6-mer frequency, TF over GST control) | 1.3 fold enrichment (6-mer frequency, TF over GST control) | 1.29 fold enrichment (6-mer frequency, TF over GST control) | 1.33 fold enrichment (6-mer frequency, TF over GST control) | 1.39 fold enrichment (6-mer frequency, TF over GST control) | 1.45 fold enrichment (6-mer frequency, TF over GST control) |
| AGCGAC | 1.09 fold enrichment (6-mer frequency, TF over GST control) | 1.15 fold enrichment (6-mer frequency, TF over GST control) | 1.09 fold enrichment (6-mer frequency, TF over GST control) | 1.23 fold enrichment (6-mer frequency, TF over GST control) | 1.17 fold enrichment (6-mer frequency, TF over GST control) | 1.23 fold enrichment (6-mer frequency, TF over GST control) | 1.06 fold enrichment (6-mer frequency, TF over GST control) | 1.16 fold enrichment (6-mer frequency, TF over GST control) | 1.04 fold enrichment (6-mer frequency, TF over GST control) |
| CGTTAC | 1.17 fold enrichment (6-mer frequency, TF over GST control) | 1.09 fold enrichment (6-mer frequency, TF over GST control) | 1.08 fold enrichment (6-mer frequency, TF over GST control) | 1.11 fold enrichment (6-mer frequency, TF over GST control) | 1.12 fold enrichment (6-mer frequency, TF over GST control) | 1.14 fold enrichment (6-mer frequency, TF over GST control) | 1.27 fold enrichment (6-mer frequency, TF over GST control) | 1.11 fold enrichment (6-mer frequency, TF over GST control) | 1.21 fold enrichment (6-mer frequency, TF over GST control) |
| GTCCAC | 1.03 fold enrichment (6-mer frequency, TF over GST control) | 1.07 fold enrichment (6-mer frequency, TF over GST control) | 1.11 fold enrichment (6-mer frequency, TF over GST control) | 1.03 fold enrichment (6-mer frequency, TF over GST control) | 1.02 fold enrichment (6-mer frequency, TF over GST control) | 1.12 fold enrichment (6-mer frequency, TF over GST control) | 1.02 fold enrichment (6-mer frequency, TF over GST control) | 1.09 fold enrichment (6-mer frequency, TF over GST control) | 1.04 fold enrichment (6-mer frequency, TF over GST control) |
| CCGCCG | 1.29 fold enrichment (6-mer frequency, TF over GST control) | 1.4 fold enrichment (6-mer frequency, TF over GST control) | 1.41 fold enrichment (6-mer frequency, TF over GST control) | 1.37 fold enrichment (6-mer frequency, TF over GST control) | 1.26 fold enrichment (6-mer frequency, TF over GST control) | 1.34 fold enrichment (6-mer frequency, TF over GST control) | 1.27 fold enrichment (6-mer frequency, TF over GST control) | 1.16 fold enrichment (6-mer frequency, TF over GST control) | 1.26 fold enrichment (6-mer frequency, TF over GST control) |
| CATGCT | 1.33 fold enrichment (6-mer frequency, TF over GST control) | 1.2 fold enrichment (6-mer frequency, TF over GST control) | 1.21 fold enrichment (6-mer frequency, TF over GST control) | 1.23 fold enrichment (6-mer frequency, TF over GST control) | 1.23 fold enrichment (6-mer frequency, TF over GST control) | 1.24 fold enrichment (6-mer frequency, TF over GST control) | 1.11 fold enrichment (6-mer frequency, TF over GST control) | 1.25 fold enrichment (6-mer frequency, TF over GST control) | 1.3 fold enrichment (6-mer frequency, TF over GST control) |
| TAAAGA | 1.11 fold enrichment (6-mer frequency, TF over GST control) | 1.04 fold enrichment (6-mer frequency, TF over GST control) | 1.14 fold enrichment (6-mer frequency, TF over GST control) | 1.14 fold enrichment (6-mer frequency, TF over GST control) | 1.14 fold enrichment (6-mer frequency, TF over GST control) | 1.07 fold enrichment (6-mer frequency, TF over GST control) | 1.12 fold enrichment (6-mer frequency, TF over GST control) | 1.11 fold enrichment (6-mer frequency, TF over GST control) | 1.07 fold enrichment (6-mer frequency, TF over GST control) |
